Results filed as inconclusive are left out. Unmarked numbers belong to inactive results. Calls of active or inactive are those of the source. Calls come from the whole dose curve; as a rule, active = well fitted cell-killing curve with a large enough effect; inconclusive = small, poorly fitted or top-dose-only effect, or effect the other way; inactive = no such curve, though single readings can be large or run the other way.
Potency is the fitted concentration of half-maximal effect.

The test in a line: Quantitative High-Throughput drug screen in 47 multiple myeloma cell lines against the NCATS MIPE library collection: KMM1_JCRB cell viability assay (AID 1918960).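 For viability (% of DMSO): 100% = DMSO-treated cells and 0% = medium-only wells.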 Note: nearly all actives have a fitted effect of over 30% in size. As to conditions: KMM1 myeloma viability, CellTiter-Glo ATP luminescence, 48 h; series mostly up to 45.8 µM. An outline of the steps:
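Luminescence from CellTiter-Glo, taken after 5 min at room temperature, reports cellular ATP as viability. Cells (500 per well) had been treated 48 h at 37 °C with MIPE 4.0 compounds, scaled between DMSO and medium-only controls.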
With `O=C(CCCCCCC(=O)Nc1ccc([C@H]2O[C@@H](CSc3nc(-c4ccccc4)c(-c4ccccc4)o3)C[C@@H](c3ccc(CO)cc3)O2)cc1)NO`, the Potency result was “inactive”. On the same count and under the same terms, under `CCS(=O)(=O)c1cccc(-c2cc(C(=O)NC3CCN(C)CC3)c(C)c3[nH]c4ncc(C)cc4c23)c1` stands 2.96 µM (active). Still for that read-out and setting: for `COc1cc2ncnc(Nc3ccc(F)c(Cl)c3)c2cc1NC(=O)C=CCN1CCCCC1` the value was 8.33 µM (active); for `C#Cc1cccc(Nc2ncnc3cc(OC)c(OCCCCCCC(=O)NO)cc23)c1`, 0.0526 µM (active); for `CC=C1NC(=O)[C@H]2CSSCCC=C[C@H](CC(=O)N[C@H](C(C)C)C(=O)N2)OC(=O)[C@H](C(C)C)NC1=O`, 0.0074 µM (active).

For `O=c1[nH]nc(Sc2ncc([N+](=O)[O-])s2)n1-c1ccc2c(c1)OCCO2`, the Potency is 5.9 µM (active). In the case of `CC[C@@]1(O)C(=O)OCc2c1cc1n(c2=O)Cc2cc3cc(O)ccc3nc2-1`, the Potency was 0.148 µM (active).

`COc1ccc(-c2cc3c(C)nc(N)nc3n(C3CCC(OCCO)CC3)c2=O)cn1` (stereo unspecified): the Potency was 0.0235 µM (active). On the same count and under the same terms, under `OCc1ccc(-c2ccc(-c3ccc(CO)s3)o2)s1` stands “inactive”. Still for that read-out and setting: for `CN1CCN(c2cc(C(=O)Nc3ccc4c(c3)-c3c(c(C(N)=O)nn3-c3ccc(F)cc3)CC4)c(Cl)cn2)CC1` the value was 20.9 µM (active); for `Cc1cnc(Nc2ccc(F)cc2Cl)nc1-c1c[nH]c(C(=O)N[C@H](CO)c2cccc(Cl)c2)c1`, 7.43 µM (active). Regarding `COc1ccc(CC2c3cc(OC)c(OC)cc3CC[N+]2(C)CCC(=O)OCCCCCOC(=O)CC[N+]2(C)CCc3cc(OC)c(OC)cc3C2Cc2ccc(OC)c(OC)c2)cc1OC` (stereo unspecified), the viability (% of DMSO) is 84% [at 5.15 µM]. For the compound `CN(C)CC=CC(=O)Nc1cc2c(Nc3ccc(F)c(Cl)c3)ncnc2cc1O[C@H]1CCOC1`, the Potency is 3.72 µM (active).

Regarding `CC(C)c1cc(C(=O)N2Cc3ccc(CN4CCN(C)CC4)cc3C2)c(O)cc1O`, the Potency is 0.105 µM (active). Take `Clc1cccc(-c2nnnn2Cc2cccnc2)c1Cl`: the Potency result is “inactive”.

Take `N#CCNC(=O)c1ccc(-c2ccnc(Nc3ccc(N4CCOCC4)cc3)n2)cc1`: the Potency entry was “inactive”. Same read-out and setting: for `Nc1ncnc2c1c(-c1cnc3[nH]ccc3c1)nn2C1CCCC1` the value was 0.0662 µM (active). As for `NC1(Cc2ccc(Cl)cc2)CCN(c2ncnc3[nH]ccc23)CC1`, the Potency was 3.72 µM (active). In the case of `COc1ccc2c(c1)CC[C@@H](CN(C)CC(=O)O)[C@H]2c1ccccc1`, the Potency is 1.32 µM (active).

As for `Nc1cc(C(F)(F)F)c(-c2cc(N3CCOCC3)nc(N3CCOCC3)n2)cn1`, the Potency was 0.372 µM (active). Still for that read-out and setting: under `COc1cccc2c(NCc3ccccc3)nc(-n3c(N)nc4ccccc43)nc12` stands 1.66 µM (active).

Source of the values: PubChem BioAssay (NCATS).
